The source made the active and inactive calls.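 Rule for the calls, unless noted: active = compounds that lower survival of HCT116 colon cancer cells in the luminescence readout, no numeric limit stated; inactive = the rest.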
Assays:
[1] = stimulators of nuclear beta-catenin in C2C12, primary screen, imaging, WNT3A-conditioned medium, mouse C2C12, NPC library (AID 1117326; in the data active = nuclear beta-catenin stimulation mostly above about 4.2%, no sharp cut-off; inactive = mostly below about 10%; note: reference of the scale not given here); settings: stronger effect = higher value
[2] = stimulators of insulin release from INS-1E, primary screen, cell-based, 5 mM glucose, NPC library (AID 1117329;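 active = compound raises insulin release from rat beta cells at 5 mM glucose, no numeric limit stated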; note: reference of the scale not given here); settings: rat INS-1E insulin secretion, at 10 µM, stronger effect = higher value
[3] = growth inhibition of GSK3B-pretreated HCT116 cells – cell-based, CellTiter-Glo, 0.2 to 20 µM (AID 1117336;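 active = compounds lowering colon cancer cell viability after pretreatment blocking the GSK3B kinase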); settings: HCT116 viability after GSK3B inhibitor, at 20 µM, stronger effect = higher value
[4] = inhibition of endothelial tube formation, primary screen, imaging, VEGF stimulated, CD31 staining, tube area, NPC library (AID 1117340;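 active = compound that reduces growth-factor-driven endothelial tube area in a mixed cell culture, no cutoff stated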); settings: VEGF-stimulated ADSC/ECFC co-culture, at 10 µM, stronger effect = higher value
[5] = glucagon-like peptide 1 release enhancers, primary assay, NCI-H716 cell line, NPC library (AID 1117341;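 active = compound raises GLP1 secretion from the human gut endocrine cells, with no numeric limit stated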; note: reference of the scale not given here); settings: NCI-H716 cells, at 10 µM, stronger effect = higher value
[6] = HCT116 colon cancer cell growth inhibition, primary screen, CellTiter-Glo luminescence, NPC library (AID 1117342); settings: at 20 µM (top of the series)
[7] = CellTiter-Glo luminescent readout of SW480 viability loss, NPC library primary (AID 1117343;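 active = compounds that lower viability of the colon cancer cells in the luminescence readout, with no numeric limit stated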); settings: CellTiter-Glo luminescence; at 20 µM (top of the series)
[8] = decreased DLD-1 cellular survival, CellTiter-Glo luminescent readout, NPC compound collection, primary HTS (AID 1117346;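 active = compounds that lower survival of DLD-1 colon cancer cells in the luminescence readout, no cutoff given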); settings: DLD-1 viability, CellTiter-Glo luminescence; at 20 µM (top of the series)

CC(C)(C)NCC(O)COc1ccccc1OCC1CCCO1 (centres undefined)
inactive: nuclear beta-catenin stimulation ([1]; at 10 µM) -0.3% | insulin secretion stimulation [2] 5.4% | viability decrease [3] -18.7% | tube area decrease [4] 34.3% | GLP1 secretion stimulation [5] -2.1% | inhibition of viability [6] -6.3% | viability decrease (inhibition) [7] 30% | viability decrease (inhibition) [8] -6.9%
2.1%: nuclear beta-catenin stimulation ([1]; stimulation, at 2 µM)

Cc1onc(-c2ccccc2Cl)c1C(=O)Cl
-0.5%: nuclear beta-catenin stimulation ([1]; stimulation, at 2 µM)
inactive: nuclear beta-catenin stimulation ([1]; at 10 µM) -1.6% | insulin secretion stimulation [2] 0.3% | viability decrease [3] -16.4% | tube area decrease [4] 0.4% | GLP1 secretion stimulation [5] 0.1% | inhibition of viability [6] 0.4% | viability decrease (inhibition) [7] 26.4% | viability decrease (inhibition) [8] 14.3%

N#CSCC(=O)O
inactive: nuclear beta-catenin stimulation ([1]; at 10 µM) 0.3% | insulin secretion stimulation [2] 0.5% | viability decrease [3] -47.6% | tube area decrease [4] 2.4% | GLP1 secretion stimulation [5] -0.1% | inhibition of viability [6] -4.8% | viability decrease (inhibition) [7] -6.2% | viability decrease (inhibition) [8] -5.4%
1%: nuclear beta-catenin stimulation ([1]; stimulation, at 2 µM)

N/C(=N\N=C\c1ccc(Cl)cc1)N/N=C/c1ccc(Cl)cc1
inactive: nuclear beta-catenin stimulation ([1]; at 10 µM) 0.5% | insulin secretion stimulation [2] -0.1% | GLP1 secretion stimulation [5] -3.3%
active: viability decrease [3] 99.6% | tube area decrease [4] 108% | inhibition of viability [6] 99.3% | viability decrease (inhibition) [7] 103% | viability decrease (inhibition) [8] 102%
0.1%: nuclear beta-catenin stimulation ([1]; stimulation, at 2 µM)

CC(=O)c1ccc(OCC(=O)N2CCCCC2)cc1
inactive: nuclear beta-catenin stimulation ([1]; at 10 µM) 1.1% | insulin secretion stimulation [2] 0.25% | viability decrease [3] 7.4% | GLP1 secretion stimulation [5] 0.7% | inhibition of viability [6] -3.4% | viability decrease (inhibition) [7] -3.6% | viability decrease (inhibition) [8] -2.8%
-0.3%: nuclear beta-catenin stimulation ([1]; stimulation, at 2 µM)
active: tube area decrease [4] 7%

CCC(=O)O[C@]1(C(=O)COC)[C@@H](C)C[C@H]2[C@@H]3CCC4=CC(=O)C=C[C@]4(C)C3(F)[C@@H](O)C[C@@]21C (some centres undefined)
inactive: nuclear beta-catenin stimulation ([1]; at 10 µM) 1.5% | insulin secretion stimulation [2] 1.1% | viability decrease [3] -69.2% | tube area decrease [4] 6.6% | GLP1 secretion stimulation [5] -0.3% | inhibition of viability [6] -4.8% | viability decrease (inhibition) [7] 6% | viability decrease (inhibition) [8] -2.9%
0.5%: nuclear beta-catenin stimulation ([1]; stimulation, at 2 µM)

Nc1ccc(S(=O)(=O)NCc2ccccc2)cc1
1.8%: nuclear beta-catenin stimulation ([1]; stimulation, at 2 µM)
inactive: nuclear beta-catenin stimulation ([1]; at 10 µM) 0.8% | insulin secretion stimulation [2] -2.5% | viability decrease [3] -8.1% | tube area decrease [4] -5.2% | GLP1 secretion stimulation [5] 0.6% | inhibition of viability [6] -18.3% | viability decrease (inhibition) [7] 37.6% | viability decrease (inhibition) [8] 10.1%

CCN1CCCC1CN (centres undefined)
1.8%: nuclear beta-catenin stimulation ([1]; stimulation, at 2 µM)
inactive: nuclear beta-catenin stimulation ([1]; at 10 µM) 1.1% | insulin secretion stimulation [2] 4.8% | viability decrease [3] 39.7% | tube area decrease [4] -0.3% | GLP1 secretion stimulation [5] 3.1% | inhibition of viability [6] 32.2% | viability decrease (inhibition) [7] 43.3% | viability decrease (inhibition) [8] 12.4%

CCNC(=O)NCc1cccc(Cl)c1
inactive: nuclear beta-catenin stimulation ([1]; at 10 µM) -1.7% | insulin secretion stimulation [2] 2.2% | viability decrease [3] -2% | tube area decrease [4] 13.7% | GLP1 secretion stimulation [5] -2.9% | inhibition of viability [6] 1.1% | viability decrease (inhibition) [7] 1.2% | viability decrease (inhibition) [8] -6.8%
-0.5%: nuclear beta-catenin stimulation ([1]; stimulation, at 2 µM)

Oc1ccccc1-c1nnco1
inactive: nuclear beta-catenin stimulation ([1]; at 10 µM) 0.3% | insulin secretion stimulation [2] 3.2% | viability decrease [3] -2.4% | tube area decrease [4] -3.9% | GLP1 secretion stimulation [5] -0.1% | inhibition of viability [6] 12.2% | viability decrease (inhibition) [7] 22.1% | viability decrease (inhibition) [8] -0.7%
-0.2%: nuclear beta-catenin stimulation ([1]; stimulation, at 2 µM)

CCOC(=O)C(C#N)=C(c1ccccc1)c1ccccc1
1.8%: nuclear beta-catenin stimulation ([1]; stimulation, at 2 µM)
inactive: nuclear beta-catenin stimulation ([1]; at 10 µM) 0.9% | insulin secretion stimulation [2] 6.6% | viability decrease [3] -0.55% | tube area decrease [4] 2.6% | GLP1 secretion stimulation [5] -0.1% | inhibition of viability [6] 26.4% | viability decrease (inhibition) [7] 18.9% | viability decrease (inhibition) [8] 15.2%

CNC(=O)c1c(I)c(NC(=O)CCCCC(=O)Nc2c(I)c(C(=O)O)c(I)c(C(=O)NC)c2I)c(I)c(C(=O)O)c1I
2.2%: nuclear beta-catenin stimulation ([1]; stimulation, at 2 µM)
inactive: nuclear beta-catenin stimulation ([1]; at 10 µM) -0.7% | insulin secretion stimulation [2] -0.3% | viability decrease [3] -17.5% | tube area decrease [4] -0.8% | GLP1 secretion stimulation [5] -0.4% | inhibition of viability [6] 9.4% | viability decrease (inhibition) [7] -3.6% | viability decrease (inhibition) [8] -2.4%

COc1cc2c(cc1OC)C(C(C(=O)N(CCc1ccc(OC)c(OC)c1OC)CCc1ccc(OC)c(OC)c1OC)c1ccccc1)=NCC2 (centres undefined)
active: viability decrease [3] 74.1% | inhibition of viability [6] 83.5% | viability decrease (inhibition) [7] 87.9% | viability decrease (inhibition) [8] 69.8%
8.3%: nuclear beta-catenin stimulation ([1]; stimulation, at 2 µM)
inactive: nuclear beta-catenin stimulation ([1]; at 10 µM) 4.4% | insulin secretion stimulation [2] -0.9% | tube area decrease [4] 20.6% | GLP1 secretion stimulation [5] 4.1%

C[C@@H](O)[C@H](N)C(=O)O
0.7%: nuclear beta-catenin stimulation ([1]; stimulation, at 2 µM)
inactive: nuclear beta-catenin stimulation ([1]; at 10 µM) 0.7% | insulin secretion stimulation [2] -1.9% | viability decrease [3] -7.25% | tube area decrease [4] -11.2% | GLP1 secretion stimulation [5] 1.6% | inhibition of viability [6] -31.1% | viability decrease (inhibition) [7] 13.3% | viability decrease (inhibition) [8] 12.6%

C=CCN1C(=O)C(CC(C)C)NC1=S (centres undefined)
active: viability decrease (inhibition) [7] 2.8%
inactive: nuclear beta-catenin stimulation ([1]; at 10 µM) 0% | insulin secretion stimulation [2] -1.4% | viability decrease [3] -1.7% | tube area decrease [4] -6.4% | GLP1 secretion stimulation [5] -4% | inhibition of viability [6] -4.1% | viability decrease (inhibition) [8] -17.7%
0.3%: nuclear beta-catenin stimulation ([1]; stimulation, at 2 µM)

CC(C)=CCC/C(C)=C/CC/C(C)=C/CCC(=O)OC/C=C(\C)CCC=C(C)C
inactive: nuclear beta-catenin stimulation ([1]; at 10 µM) 0.5% | insulin secretion stimulation [2] 5.2% | viability decrease [3] -4.2% | tube area decrease [4] -4.6% | GLP1 secretion stimulation [5] 3.3% | inhibition of viability [6] 1.5% | viability decrease (inhibition) [7] -3.7% | viability decrease (inhibition) [8] 2%
0.6%: nuclear beta-catenin stimulation ([1]; stimulation, at 2 µM)
